Test results: PubChem BioAssay AID1159580 (chemical genetic matrix, 2015)
Several values for one entry are separate records, joined by “and”; a condition that tells them apart may be missing. Equal values may be shown once. Hit rate of the full screen: of about 5,500 compounds, about 2,000 (36%) were called active. About 18% were inconclusive and are not listed. No stated cut-off is given here; in the data, active means normalized growth mostly below about 0.91 (no sharp cut-off); inconclusive means no clear call, values can overlap the other calls; inactive means mostly above about 0.92. This is one part of the list.

Test: chemical genetic growth profiling, strain panel (AID 1159580);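 further: tested at 20 µM; growth read once vehicle control cultures reached saturation at 30 °C; 1 = growth at the plate median or of vehicle wells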
Conditions: growth OD

Measured: normalized growth

CN1CCN2c3ccccc3Cc3ccccc3C2C1 (stereo unspecified)
inactive: S. cerevisiae deletion strains, locus YJR075W, strain HOC1, stronger effect = lower value 1 and 0.97 | S. cerevisiae deletion strains, locus YKL009W, strain mrt4, stronger effect = lower value 0.999 | S. cerevisiae deletion strains, locus YKL068W, stronger effect = lower value 0.991 | S. cerevisiae deletion strains, locus YKL085W, strain MDH1 (second series), stronger effect = lower value 0.987 | S. cerevisiae deletion strains, locus YKL085W, strain MDH1, stronger effect = lower value 0.987 | S. cerevisiae deletion strains, locus YKL160W, strain elf1, stronger effect = lower value 0.989 | S. cerevisiae deletion strains, locus YKL190W, strain CNB1, stronger effect = lower value 1.02 | S. cerevisiae deletion strains, locus YKR001C, strain vps1, stronger effect = lower value 0.976 | S. cerevisiae deletion strains, locus YKR026C, strain gcn3, stronger effect = lower value 1 | S. cerevisiae deletion strains, locus YKR091W, strain srl3, stronger effect = lower value 1.01 | S. cerevisiae deletion strains, locus YLL001W, strain dnm1, stronger effect = lower value 0.982 | S. cerevisiae deletion strains, locus YLL026W, stronger effect = lower value 0.997 | S. cerevisiae deletion strains, locus YLL041C, strain sdh2, stronger effect = lower value 1 | S. cerevisiae deletion strains, locus YLR027C, strain aat2, stronger effect = lower value 1 | S. cerevisiae deletion strains, locus YLR039C, strain RIC1, stronger effect = lower value 1.03 | S. cerevisiae deletion strains, locus YLR058C, strain SHM2, stronger effect = lower value 1.01 | S. cerevisiae deletion strains, locus YLR102C, strain apc9, stronger effect = lower value 0.994 | S. cerevisiae deletion strains, locus YLR113W, strain HOG1, stronger effect = lower value 0.996 | S. cerevisiae deletion strains, locus YLR221C, strain rsa3, stronger effect = lower value 0.993 | S. cerevisiae deletion strains, locus YLR258W, strain gsy2, stronger effect = lower value 0.987 | S. cerevisiae deletion strains, locus YLR262C, strain YPT6 (second series), stronger effect = lower value 0.991 | S. cerevisiae deletion strains, locus YLR262C, strain YPT6, stronger effect = lower value 1.05 | S. cerevisiae deletion strains, locus YLR268W, strain sec22, stronger effect = lower value 0.974 | S. cerevisiae deletion strains, locus YLR320W, strain mms22, stronger effect = lower value 0.985 | S. cerevisiae deletion strains, locus YLR330W, strain CHS5, stronger effect = lower value 1.01 | S. cerevisiae deletion strains, locus YLR342W, strain FKS1 (second series), stronger effect = lower value 0.985 | S. cerevisiae deletion strains, locus YLR342W, strain FKS1, stronger effect = lower value 0.999 | S. cerevisiae deletion strains, locus YLR357W, strain rsc2, stronger effect = lower value 1.01 | S. cerevisiae deletion strains, locus YLR370C, strain arc18, stronger effect = lower value 1 | S. cerevisiae deletion strains, locus YLR371W, strain rom2, stronger effect = lower value 1 | S. cerevisiae deletion strains, locus YLR384C, strain iki3, stronger effect = lower value 1 | S. cerevisiae deletion strains, locus YLR418C, strain cdc73, stronger effect = lower value 0.989 | S. cerevisiae deletion strains, locus YML016C, strain PPZ1, stronger effect = lower value 1.01 | S. cerevisiae deletion strains, locus YML032C, strain rad52, stronger effect = lower value 1 | S. cerevisiae deletion strains, locus YML120C, strain ndi1, stronger effect = lower value 1 | S. cerevisiae deletion strains, locus YML124C, strain tub3, stronger effect = lower value 0.994 | S. cerevisiae deletion strains, locus YMR058W, strain fet3, stronger effect = lower value 1.01 | S. cerevisiae deletion strains, locus YMR078C, strain ctf18, stronger effect = lower value 0.987 | S. cerevisiae deletion strains, locus YMR125W, strain sto1, stronger effect = lower value 1 | S. cerevisiae deletion strains, locus YMR129W, stronger effect = lower value 0.981 | S. cerevisiae deletion strains, locus YMR205C, strain PFK2, stronger effect = lower value 0.982 | S. cerevisiae deletion strains, locus YMR223W, strain ubp8, stronger effect = lower value 0.986 | S. cerevisiae deletion strains, locus YMR231W, strain pep5, stronger effect = lower value 1 | S. cerevisiae deletion strains, locus YMR263W, strain SAP30, stronger effect = lower value 1.01 and 0.995 | S. cerevisiae deletion strains, locus YMR307W, strain GAS1, stronger effect = lower value 1.04 | S. cerevisiae deletion strains, locus YNL067W, strain RPL9B, stronger effect = lower value 1.02 | S. cerevisiae deletion strains, locus YNL071W, strain lat1, stronger effect = lower value 0.998 | S. cerevisiae deletion strains, locus YNL128W, strain TEP1, stronger effect = lower value 1.02 | S. cerevisiae deletion strains, locus YNL153C, strain GIM3, stronger effect = lower value 1.02 and 0.974 | S. cerevisiae deletion strains, locus YNL175C, strain NOP13, stronger effect = lower value 1.02 | S. cerevisiae deletion strains, locus YNL183C, strain NPR1, stronger effect = lower value 0.919 | S. cerevisiae deletion strains, locus YNL197C, strain WHI3, stronger effect = lower value 1.02 | S. cerevisiae deletion strains, locus YNL209W, strain ssb2, stronger effect = lower value 0.997 | S. cerevisiae deletion strains, locus YNL224C, strain SQS1, stronger effect = lower value 1.02 | S. cerevisiae deletion strains, locus YNL233W, strain BNI4, stronger effect = lower value 1.02 | S. cerevisiae deletion strains, locus YNL248C, strain rpa49, stronger effect = lower value 0.994 | S. cerevisiae deletion strains, locus YNL250W, strain rad50, stronger effect = lower value 0.985 | S. cerevisiae deletion strains, locus YNL271C, strain bni1, stronger effect = lower value 0.981 | S. cerevisiae deletion strains, locus YNL298W, strain CLA4, stronger effect = lower value 0.99 | S. cerevisiae deletion strains, locus YNL307C, strain MCK1, stronger effect = lower value 0.993 | S. cerevisiae deletion strains, locus YNL322C, strain KRE1 (second series), stronger effect = lower value 0.996 | S. cerevisiae deletion strains, locus YNL322C, strain KRE1, stronger effect = lower value 1.02 | S. cerevisiae deletion strains, locus YNR049C, strain mso1, stronger effect = lower value 1 | S. cerevisiae deletion strains, locus YNR052C, strain pop2, stronger effect = lower value 0.989 | S. cerevisiae deletion strains, locus YOL006C, strain TOP1, stronger effect = lower value 1.02 | S. cerevisiae deletion strains, locus YOL012C, strain htz1 0.782 | S. cerevisiae deletion strains, locus YOL147C, strain pex11, stronger effect = lower value 0.991 | S. cerevisiae deletion strains, locus YOR001W, strain rrp6, stronger effect = lower value 0.99 | S. cerevisiae deletion strains, locus YOR061W, strain CKA2, stronger effect = lower value 1.02 | S. cerevisiae deletion strains, locus YOR069W, strain VPS5, stronger effect = lower value 1.01 | S. cerevisiae deletion strains, locus YOR070C, strain gyp1, stronger effect = lower value 0.999 | S. cerevisiae deletion strains, locus YOR080W, strain dia2, stronger effect = lower value 1.01 | S. cerevisiae deletion strains, locus YOR083W, strain WHI5 (second series), stronger effect = lower value 0.985 | S. cerevisiae deletion strains, locus YOR083W, strain WHI5, stronger effect = lower value 0.983 | S. cerevisiae deletion strains, locus YOR106W, strain vam3, stronger effect = lower value 0.986 | S. cerevisiae deletion strains, locus YOR136W, strain idh2, stronger effect = lower value 0.992 | S. cerevisiae deletion strains, locus YOR144C, strain elg1, stronger effect = lower value 0.99 | S. cerevisiae deletion strains, locus YOR184W, strain ser1, stronger effect = lower value 0.98 | S. cerevisiae deletion strains, locus YOR231W, strain MKK1, stronger effect = lower value 0.973 | S. cerevisiae deletion strains, locus YOR265W, strain rbl2, stronger effect = lower value 1 | S. cerevisiae deletion strains, locus YOR270C, strain vph1, stronger effect = lower value 0.993 | S. cerevisiae deletion strains, locus YOR290C, strain snf2, stronger effect = lower value 0.928 | S. cerevisiae deletion strains, locus YOR316C, strain cot1, stronger effect = lower value 0.989 | S. cerevisiae deletion strains, locus YPL051W, strain arl3, stronger effect = lower value 0.988 | S. cerevisiae deletion strains, locus YPL055C, strain LGE1, stronger effect = lower value 1.04 | S. cerevisiae deletion strains, locus YPL078C, strain atp4, stronger effect = lower value 0.983 | S. cerevisiae deletion strains, locus YPL106C, strain sse1, stronger effect = lower value 0.989 | S. cerevisiae deletion strains, locus YPL240C, strain hsp82, stronger effect = lower value 1.01 | S. cerevisiae deletion strains, locus YPL241C, strain CIN2, stronger effect = lower value 1.01 | S. cerevisiae deletion strains, locus YPL256C, strain CLN2, stronger effect = lower value 0.99 | S. cerevisiae deletion strains, locus YPR119W, strain clb2, stronger effect = lower value 0.988 | S. cerevisiae deletion strains, locus YPR141C, strain kar3, stronger effect = lower value 0.975 | S. cerevisiae deletion strains, locus YPR163C, strain tif3, stronger effect = lower value 0.984 | S. cerevisiae deletion strains, locus YPR167C, strain met16, stronger effect = lower value 0.987 | S. cerevisiae deletion strains, strain wtn01, stronger effect = lower value 0.97 | S. cerevisiae strains, strain wild type, stronger effect = lower value 1.01
